# PubChem BioAssay (NCI)
# Several values for one entry are separate records, joined by “and”; a condition that tells them apart may be missing. Identical values can stand only once. About 79,000 compounds went through this panel and 15% of them were active in at least one assay; those are over-represented in the sample as a whole. The source holds several records for some structures; these can differ, active in one and inactive in another. Activity calls are given as the source filed them. Cut-off read from the data, not from the text of the source: active = growth inhibition above about 70%; inactive = the rest.
# Columns and labels:
# [1] = NCI Yeast Anticancer Drug Screen. Data for the rad50 strain (AID 155);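 note: 0% = growth of vehicle-only cultures of the same strain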; conditions: S. cerevisiae rad50 strain growth inhibition, stronger effect = higher value
# Summary of the method: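 Genetically altered yeast (DNA repair pathway); compound treatment; growth inhibition vs vehicle ctrl.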
# [2] = NCI Yeast Anticancer Drug Screen. Data for the mec2-1 strain (AID 157); conditions: S. cerevisiae mec2-1 strain, stronger effect = higher value
# Summary of the method: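 Vehicle-treated cultures served as reference for growth inhibition of compound-exposed mec2-1 yeast.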
# [3] = NCI Yeast Anticancer Drug Screen. Data for the sgs1 mgt1 strain (AID 161);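 note: 0% = growth of cultures given vehicle only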; conditions: S. cerevisiae sgs1 mgt1 strain, stronger effect = higher value
# Summary of the method: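 Genetically altered yeast, compound exposure, growth inhibition relative to vehicle.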
# [4] = NCI Yeast Anticancer Drug Screen. Data for the cln2 rad14 strain (AID 165);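 note: 0% = growth equal to vehicle treated cultures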; conditions: S. cerevisiae cln2 rad14 strain, stronger effect = higher value
# Summary of the method: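 Each compound was tested on cln2 rad14 yeast. Inhibition of growth was calculated against vehicle-exposed controls.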
# [5] = NCI Yeast Anticancer Drug Screen. Data for the bub3 strain (AID 167); conditions: S. cerevisiae bub3 mutant strain, stronger effect = higher value
# Summary of the method: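 Yeast carrying a defined mutation is treated with each compound, and growth is compared with that of vehicle-exposed cells to give inhibition.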
# [6] = NCI Yeast Anticancer Drug Screen. Data for the mlh1 rad18 strain (AID 175); conditions: S. cerevisiae mlh1 rad18 strain growth inhibition, stronger effect = higher value
# Summary of the method: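 Vehicle-treated cultures served as the reference for growth inhibition in a yeast strain carrying DNA damage repair alterations exposed to each compound.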
# [7] = at 5.0 µM (retest, dose inferred, filed as 0.5)
# [8] = at 50.0 µM (retest, dose inferred, filed as 5.0)
Compound,"growth inhibition [1, 7]","growth inhibition [1, 8]",growth inhibition ([1]; at 50.0 µM),"growth inhibition [2, 7]","growth inhibition [2, 8]",growth inhibition ([2]; at 50.0 µM),"growth inhibition [3, 7]","growth inhibition [3, 8]",growth inhibition ([3]; at 50.0 µM),"growth inhibition [4, 7]","growth inhibition [4, 8]",growth inhibition ([4]; at 50.0 µM),"growth inhibition [5, 7]","growth inhibition [5, 8]",growth inhibition ([5]; at 50.0 µM),"growth inhibition [6, 7]","growth inhibition [6, 8]",growth inhibition ([6]; at 50.0 µM)
Nc1ccc(Cc2ccc(Br)cc2)cc1,28% (inactive),98% (active),99.2% (active),12% (inactive),99% (active),99.3% (active),1% (inactive),99% (active),99.3% (active),8% (inactive),98% (active),98.8% (active),30% (inactive),98% (active),98.8% (active),30% (inactive),98% (active),99.2% (active)
C=C[C@]1(C)C=C2C(O)CC3C(C)(C)CCC[C@]3(CO)C2CC1 (some centres undefined),8% (inactive),99% (active),99.2% (active),13% (inactive),100% (active),99.6% (active),17% (inactive),97% (active),99.5% (active),13% (inactive),99% (active),99.3% (active),4% (inactive),99% (active),99.5% (active),26% (inactive),99% (active),99.2% (active)
Cc1ccc(S(=O)(=O)C23C(N=NC2(C)C)C3(C)C)cc1 (centres undefined),10% (inactive),3% (inactive),-4.7% (inactive),4% (inactive),-3% (inactive),-10.6% (inactive),-16% (inactive),4% (inactive),1.25% (inactive),8% (inactive),15% (inactive),-39.9% (inactive),15% (inactive),-2% (inactive),-45.8% (inactive),-1% (inactive),-16% (inactive),8.4% (inactive)
CCOc1ccc(NC(=O)/C(=C\c2ccc(C)cc2)C(C)=O)cc1,-17% (inactive),-1% (inactive),-32% (inactive) and 8.1% (inactive),-2% (inactive),-3% (inactive),-2.3% (inactive) and -25.1% (inactive),9% (inactive),-4% (inactive),2.9% (inactive) and 3.65% (inactive),-6% (inactive),5% (inactive),-24.8% (inactive) and -8.15% (inactive),-3% (inactive),-5% (inactive),-2.4% (inactive) and -19.2% (inactive),-3% (inactive),-5% (inactive),6% (inactive) and 0.5% (inactive)
CC(C)OC(=S)SSC(=S)OC(C)C,5% (inactive) and 11% (inactive),99% (active) and 98% (active),99.4% (active),4% (inactive) and 0% (inactive),100% (active) and 98% (active),99.5% (active),1% (inactive) and 9% (inactive),99% (active) and 100% (active),99.3% (active),33% (inactive) and 9% (inactive),94% (active) and 84% (active),98.4% (active),7% (inactive) and 2% (inactive),99% (active) and 100% (active),99% (active),-1% (inactive) and 18% (inactive),99% (active) and 94% (active),98.3% (active)
CCN(CC)c1ccc(/C=C/c2ccnc3ccccc23)cc1,-11% (inactive) and 0% (inactive),95% (active) and 98% (active),99% (active) and 98.3% (active),-3% (inactive) and 1% (inactive),98% (active) and 99% (active),99% (active) and 97.8% (active),4% (inactive) and -3% (inactive),94% (active) and 98% (active),99.1% (active) and 98.5% (active),-10% (inactive) and 7% (inactive),97% (active) and 98% (active),98.6% (active) and 97.5% (active),28% (inactive) and -4% (inactive),98% (active) and 99% (active),98.7% (active) and 98.3% (active),17% (inactive) and 16% (inactive),97% (active) and 98% (active),98.3% (active) and 97.4% (active)
COc1ccc2nc3cc(Cl)ccc3c(NCCCNCc3cc(OC)c(OC)c(OC)c3)c2c1,18% (inactive),92% (active),98.2% (active),-3% (inactive),62% (inactive),98.3% (active),6% (inactive),87% (active),98.3% (active),21% (inactive),83% (active),98.8% (active),22% (inactive),82% (active),98.8% (active),3% (inactive),92% (active),98% (active)
Nc1nc(N)c2nc3c4ccccc4c4ccccc4c3nc2n1,2% (inactive),35% (inactive),56.5% (inactive),1% (inactive),30% (inactive),38.5% (inactive),0% (inactive),32% (inactive),21.7% (inactive),1% (inactive),3% (inactive),68.8% (inactive),7% (inactive),38% (inactive),74.5% (active),5% (inactive),44% (inactive),69.5% (inactive)
CCOC(=O)c1c[nH]c2c([N+](=O)[O-])cc(OC)cc2c1=O,-1% (inactive),32% (inactive),10.6% (inactive) and 61.4% (inactive),2% (inactive),21% (inactive),40.1% (inactive) and 35.2% (inactive),3% (inactive),41% (inactive),36% (inactive) and 16.3% (inactive),-6% (inactive),24% (inactive),-11.7% (inactive) and -10.1% (inactive),2% (inactive),46% (inactive),18.6% (inactive) and 61% (inactive),6% (inactive),42% (inactive),56.9% (inactive) and 73% (active)
CCN(CC)c1ccc(NC(C(=O)c2ccccc2)c2ccccc2)cc1 (centres undefined),99% (active) and 2% (inactive),99% (active) and 46% (inactive),99.4% (active) and 54.9% (inactive),97% (active) and 2% (inactive),99% (active) and 30% (inactive),98.9% (active) and 37.1% (inactive),100% (active) and 8% (inactive),100% (active) and 83% (active),99.2% (active) and 81.2% (active),98% (active) and 0% (inactive),99% (active) and 7% (inactive),98.7% (active) and 42.6% (inactive),100% (active) and 2% (inactive),99% (active) and 44% (inactive),99.2% (active) and 53.5% (inactive),99% (active) and 2% (inactive),99% (active) and 46% (inactive),98.5% (active) and 68.2% (inactive)
CCOc1ccc(NC(=O)C(=O)NO)cc1,7% (inactive),73% (active),83% (active),-25% (inactive),59% (inactive),71.8% (active),10% (inactive),67% (inactive),74% (active),6% (inactive),26% (inactive),52% (inactive),-8% (inactive),85% (active),79.5% (active),-14% (inactive),87% (active),79.7% (active)
O=C(N/C=C/C=C/Sc1ccccc1)OCc1ccccc1,6% (inactive),97% (active),0.05% (inactive),-6% (inactive),98% (active),21.8% (inactive),-20% (inactive),98% (active),38.6% (inactive),23% (inactive),97% (active),-4.35% (inactive),5% (inactive),99% (active),2.2% (inactive),-8% (inactive),98% (active),17.6% (inactive)
O=C(O)/C(=C(/c1ccccc1)c1ccc(Cl)cc1)c1ccccc1,35% (inactive),98% (active),98.2% (active) and 89.3% (active),37% (inactive),100% (active),32.6% (inactive) and -26.5% (inactive),46% (inactive),100% (active),81.8% (active) and 89.8% (active),55% (inactive),99% (active),94.2% (active) and 91.3% (active),43% (inactive),99% (active),49.7% (inactive) and 90.3% (active),69% (inactive),98% (active),97.4% (active) and 89.5% (active)
